Screening results from PubChem BioAssay.
Pf growth 48h: P. falciparum growth inhibition at 48 hours (one generation) | Potency, µM (highest dose often 28.7 µM), for the others: at the highest dose activity change, negative = inhibition, usual class: inhibitors | P. falciparum luciferase growth in erythrocytes, 48 h | 310,000 compounds, 5.9% hits
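Compounds are pin-transferred into medium, infected erythrocytes (2% hematocrit, 0.1% parasitemia final) are added, and plates sit one parasite generation at 37 C in 5% CO2. Detection reagent is then added and luminescence measured.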
Pf growth 96h: inhibits malaria parasite growth, 96 h; Potency, µM (titrated, usually from 28.7 µM), for the others: at the highest dose activity change, negative = inhibition, actives largely listed as inhibitors; P. falciparum luciferase reporter growth, 96 h; 320,000 compounds, 6.9% hits
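Delayed-death screen, second-generation endpoint: infected erythrocytes, 2% hematocrit, 0.05% parasitemia final; 96 hours at 37 C, 5% CO2; luciferase detection reagent; luminescence decrease equals reduced growth.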
AmpC inh detg: blocks E. coli AmpC beta-lactamase in detergent assay; 370,000 compounds, 0.041% hits; AID 485294; AmpC hydrolysis of nitrocefin, absorbance 480 nm, 0.01% Triton; Potency, µM (titrated, usually from 114 µM), for inactives: at the top dose activity change, negative = inhibition, most hits filed as inhibitors;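 also: 0% = no-compound wells and -100% = no-enzyme wells; nearly all actives have a fitted effect of over 25% in size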
Target sequence (P00811 whole entry, looked up): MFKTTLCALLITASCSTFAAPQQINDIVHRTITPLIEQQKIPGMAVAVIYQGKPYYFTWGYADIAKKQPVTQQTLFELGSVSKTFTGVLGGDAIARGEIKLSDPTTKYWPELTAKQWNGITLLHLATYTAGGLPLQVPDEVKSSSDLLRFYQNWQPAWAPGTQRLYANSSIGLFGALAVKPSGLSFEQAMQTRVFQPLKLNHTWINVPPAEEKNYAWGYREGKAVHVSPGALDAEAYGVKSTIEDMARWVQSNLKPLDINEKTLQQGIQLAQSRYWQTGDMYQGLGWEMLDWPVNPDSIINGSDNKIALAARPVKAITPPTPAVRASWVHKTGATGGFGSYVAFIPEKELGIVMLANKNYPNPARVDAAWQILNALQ
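AmpC (5.3 nM in the dispensed reagent) in 20 mM phosphate pH 7.0 with 0.01% (detergent screen) or 0.0001% Triton X-100 was preincubated with compounds for 15 min at room temperature. Nitrocefin was then added from an 800 uM solution, and hydrolysis was followed at 480 nm.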
AMA1 RON2 block: AMA1-RON2 (P. falciparum) interaction inhibition; AlphaScreen AMA1-biotinylated RON2 peptide binding; Potency, µM (series often up to 58.2 µM), without a hit: at the highest dose activity change, negative = inhibition, hits mostly inhibitors; 360,000 compounds, 0.2% hits; AID 720542;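 also: 0% = vehicle wells and -100% = peptide control; nearly all actives have a fitted effect of over 45% in size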
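AMA1 (3D7) with his tag at 25 nM final met compounds first, then biotinylated RON2 peptide at 25 nM; detection used donor plus acceptor beads, 10 µg/mL apiece, read by AlphaScreen after 30 min at room temperature.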
HCV inhibitor: inhibitors of hepatitis C virus infection | Huh7.5.1 HCVcc-Cre infection, luciferase reporter, 44 h | AID 651820 | 340,000 compounds, 3.4% hits | Potency, µM (doses to about 41.8 µM), without a hit: at the highest dose activity change, negative = inhibition, usual class: inhibitors
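Seed cells (1,000/well) for 4 h; treat with compound and infect with HCVcc-Cre, moi about 0.5. Incubate 44 h, then detect luciferase activity.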
AmpC inh no detg: AmpC beta-lactamase inhibition without detergent | P00811 | AmpC nitrocefin hydrolysis, absorbance 480 nm, 0.0001% Triton | Potency, µM (top dose mostly 57.1 µM), for the others: at the top dose activity change, negative = inhibition, most hits filed as inhibitors | 330,000 compounds, 0.52% hits;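 also: plate controls were no compound for no effect and no enzyme for full effect; nearly all actives have a fitted effect of over 20% in size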
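AmpC (5.3 nM in the dispensed reagent) in 20 mM phosphate pH 7.0 with 0.01% (detergent screen) or 0.0001% Triton X-100 was preincubated with compounds for 15 min at room temperature. Nitrocefin was then added from an 800 uM solution, and hydrolysis was followed at 480 nm.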
* hit, by the source's call; ? = inconclusive; . = not tested or not shown; ! = not confirmed by another sample; [ ] = another dose, or the depositor's remark. Most compounds without a hit are left out; they make up all but 11% or so of the library. Calls follow the shape of the dose curve; as a rule, active = well fitted curve in the direction sought with a large enough effect; inconclusive = small, poorly fitted or top-dose-only effect, or another doubt; inactive = no such curve, though single readings can be large; an effect the other way counts as inactive or inconclusive. Unless noted, % is scaled to controls: 0 for no effect and ±100 for the full control effect; potency is read from the fitted curve at half-maximal effect.

SMILES	Pf growth 48h	Pf growth 96h	AmpC inh detg	AMA1 RON2 block	HCV inhibitor	AmpC inh no detg
O=C(CN1CCCC1)Nc1ccccc1Cl	.	6%	-2%	0%	9%	-3%
Cc1nc2ccn(Cc3ccco3)c(=O)c2cc1C(=O)N1CCN(c2ccccc2F)CC1	.	.	0%	.	.	.
CCOC(=O)C1=C(C)Nc2sc(C(=O)c3ccc(C)cc3)c(N)c2C1c1ccc(C(=O)OC)cc1 (stereo not drawn)	12µM*	5.2µM*	-5%	-22%	?	-1%
S=C1Nc2ccccc2Sc2ccc(Cl)cc21	?	?	-14%	80%	3%	-20%
COc1ccccc1C(=O)Nc1ccc2nc(SCCOc3ccccc3C)sc2c1	.	.	10%	.	.	.
CC(=O)c1cc(C(C)=O)c(C)nc1C	5%	1.9µM*	-7%	-9%	20%	-13%
Clc1ccc(C(Cn2ccnc2)OCc2csc3c(Cl)cccc23)c(Cl)c1 (stereo not drawn)	1µM*	2.6µM*	1%	0%	13µM*	-3%
COC(=O)[C@@H](N)Cc1ccc(O)c(O)c1	?	9.5µM*!	-4%	10%	?	-28%
CC(=O)OCCCN1C(=O)c2ccc(Br)cc2C1=O	1%	12%	-10%	-5%	22%	-4%
COc1cccc(/C=N/NC(=O)CNC(=O)COc2cccc(C)c2)c1O	2.9µM*	46%	-3%	76%	?	-9%
Oc1c(C(c2ccccc2F)N2CCCCC2)sc2nc(-c3ccco3)nn12 (stereo not drawn)	.	.	1%	.	.	.
CCOC(=O)N1CCN(C(=O)C2CCN(S(=O)(=O)c3ccc(NC(C)=O)cc3)CC2)CC1	?	8.3µM*	-8%	-5%	6%	1%
O=C1Nc2ccc(F)cc2C12Nc1ccccc1-c1nnc(SCc3ccccc3)nc1O2 (stereo not drawn)	45%	23%	-10%	-9%	14%	18µM*
COc1cc(/C=C2/C(=O)N(C)C(=S)N2C)ccc1OCc1cccc(F)c1	-1%	3.3µM*	-5%	-9%	?	-12%
COC(=O)CC1(C(=O)OC)Oc2ccc(Br)cc2C(=O)N1c1cc(Cl)c(Cl)cc1Cl (stereo not drawn)	?	?	1%	-10%	?	-1%
COC(=O)c1cc2c(cc1NC(=O)c1c(C)nn(-c3ccc(C)cc3)c1-n1cccc1)OCO2	.	.	27%	.	.	.
Cc1cc(C(=O)Nc2cccc(F)c2)c2c(C)nn(-c3cccc(Cl)c3C)c2n1	.	.	4%	.	.	.
CC(=O)c1ccccc1Oc1cc(NN2CCCCC2)c([N+](=O)[O-])cc1[N+](=O)[O-]	-19%	?	4%	-16%	?	-38%
O=C(Nc1ccc(N2CCOCC2)c(Cl)c1)c1ccc(Cl)cc1	0%	10%	13%	1%	10µM*	-39%
COCCn1c(CN(C)Cc2ccccc2)nc2c1c(=O)n(C)c(=O)n2C	.	5.9µM*	?	12%	?	1%
CCCC(=O)N1CC(=O)Nc2ccc(C)cc2C1c1ccccc1 (stereo not drawn)	-30%	7.4µM*	-11%	-4%	4%	-17%
Cc1cccc(Nc2nc(N)nc(CCl)n2)c1C	?	1.5µM*	2%	-12%	-75%	-20%
C#CCOCCOCCOCCNc1nc(N2CCN(C(=O)Cn3cc(CCO)nn3)CC2)nc(N2CCN(C(=O)[C@H]([C@@H](C)CC)n3cc(CCCCN)nn3)CC2)n1	.	.	.	-3%	-3%[8.37 µM]	.
CCOC(=O)c1c(CN(CC)CC)n(-c2ccccc2)c2ccc(O)cc12	8.3µM*	?	-6%	0%	-20%	-9%
CCOC(=O)c1cc(-c2ccccc2)n(CCC(=O)NC2CCCCC2)c1C	.	.	-6%	.	.	.
SMILES	Pf growth 48h	Pf growth 96h	AmpC inh detg	AMA1 RON2 block	HCV inhibitor	AmpC inh no detg
CC(C)Cn1c(N)c(C(=O)COC(=O)Cc2cccs2)c(=O)n(C)c1=O	17%	31%	0%	4%	3%	-4%
CCCOC(=O)CSC1=C(C#N)C(c2ccccc2Cl)CC(=O)N1 (stereo not drawn)	.	?	-11%	6%	32µM*	-12%
CCOc1ccc(-n2c(N)c(-c3nc4ccccc4n3C)c3nc4ccccc4nc32)cc1	3%	2.9µM*	-2%	35%[2.32 µM]	24%	-14%
COc1ccccc1NS(=O)(=O)c1ccc2oc(SCc3ccc(F)cc3)nc2c1	-20%	?	1%	-12%	35µM*	3%
Cc1nn(C(C)C(=O)Nc2cccc(F)c2)c(=O)c2c1sc1ccccc12 (stereo not drawn)	.	.	14%	.	.	.
Cc1ccccc1Cn1nnc2c(=O)[nH]c(C3CCCN(C(=O)c4ccc(F)cc4)C3)nc21 (stereo not drawn)	.	.	15%	.	.	.
COc1ccc(CCNCc2c(OC)ccc3ccccc23)cc1OC	-22%[0.00184 µM]	-11%	9%	-2%	11µM*	17%
COc1cc(C(=O)N/N=C/c2cn(Cc3cccc(F)c3)c3ccccc23)ccc1O	-28%	1.7µM*	?	-13%	?	-46%
O=C(Nc1ccc(N2CCN(C(=O)c3ccccc3)CC2)c(Cl)c1)c1ccco1	8.3µM*	-22%	-2%	-12%	10µM*	-24%
Cc1ccc(C)c(Cn2c(=O)n(CC3CCC(C(=O)N4CCOCC4)CC3)c(=O)c3sccc32)c1 (stereo not drawn)	.	.	18%	.	.	.
O=C(O)[C@H](CC(=O)N1C[C@H]2CCCC[C@H]2C1)Cc1ccccc1	-11%	6%	.	.	.	.
Cc1onc(-c2c(Cl)cccc2Cl)c1CO/N=C(\C#N)c1c(Cl)cccc1Cl	15µM*	?	6%	-8%	?	-24%
COc1ccccc1NC(=O)CCn1cnc2ccccc2c1=O	5%	38%	-7%	.	.	0%
Cc1c(C)n(Cc2ccc(F)cc2)c2ccc(C(=O)NCc3ccco3)cc12	.	.	6%	.	.	.
CCCc1cc(C(=O)Nc2ccccc2C(=O)OC)no1	4%	12µM*	?	28%	10µM*	-98%
CN(C)c1ccc(CC(=O)c2nc3ccccc3s2)cc1	?	3.3µM*	-11%	-11%	8%	-21%
COc1cccc(CNC(=O)CCC2CCCN(C(=O)c3csc(C(C)C)n3)C2)c1 (stereo not drawn)	1%	13µM*	8%	6%	-20%	52%
